Assay outcomes (PubChem BioAssay)
In the library only some 12% were active in any assay of this set; here they are far more common.
BAZ2B block – inhibitors of human BAZ2B bromodomain; Q9UIF8; AlphaScreen BAZ2B-H3K14Ac peptide displacement; Potency, µM (doses to about 114 µM), for the others: at the highest dose activity change, negative = inhibition, most hits filed as inhibitors; 360,000 tested, 4.4% active; further: on the % scale 0 is the no-effect control and ±100 the full control effect; nearly all actives have a fitted effect of over 60% in size
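Protein-peptide AlphaScreen: BAZ2B 50 nM, b-H3K14Ac 50 nM, 1x PBS pH 7.4 + 0.01% Tween-20. Preincubation 30 min RT; cpd 30 min RT (top 110 uM); beads 20 min RT, light-protected.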
G9a block – G9a (human) methyltransferase inhibition; Q96KQ7; G9a H3K9 monomethylation, AlphaScreen, 2 h; Potency, µM (doses to about 102 µM), for inactives: at the top dose activity, negative = inhibition, usual class: inhibitors; 350,000 tested, 8.8% active; AID 504332; further: on the % scale 0 is the no-effect control and ±100 the full control effect; nearly all actives have a fitted effect of over 75% in size
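G9a (20 nM) preincubated 15 min RT with compounds, then 500 nM biotinylated H3K9 peptide and 20 uM SAM added; 2 h RT reaction. Monomethyl-H3K9 product detected by AlphaScreen with anti-H3K9me1 antibody, streptavidin donor and anti-rabbit IgG acceptor beads.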
HP1b chromo inh – blocks HP1-beta chromodomain binding to methylated histone tails. P83916. 390,000 tested, 0.56% active. Potency, µM (doses to about 114 µM), for the others: at the top dose activity change, negative = inhibition, hits mostly inhibitors. AlphaScreen HP1-beta / biotin-H3K9me3 peptide binding. AID 540317; further: nearly all actives have a fitted effect of over 70% in size
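AlphaScreen: HP1-beta (50 nM) preformed 30 min with biotin-H3(1-18)K9me3 peptide (50 nM) in PBS pH 7.4, 0.01% Tween-20. Compound added for 30 min at RT, then streptavidin donor/nickel chelate acceptor beads (10 ug/mL) for 30 min.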
JMJD2A Tudor inh – inhibitors of human JMJD2A Tudor domain. O75164. 390,000 tested, 4.4% active. Potency, µM (titrated, usually from 114 µM), for inactives: top-dose activity change, negative = inhibition, most hits filed as inhibitors. AID 504339. AlphaScreen JMJD2A-Tudor / H3K4me3 peptide binding; further: on the % scale 0 is the no-effect control and ±100 the full control effect; nearly all actives have a fitted effect of over 50% in size
PLK1 PBD inh – blocks phosphopeptide binding to human PLK1 polo-box domain; P53350; Plk1 PBD binding of FITC phosphopeptide, fluorescence polarization; Potency, µM, without a hit: max response, negative = inhibition, most hits filed as inhibitors; 360,000 tested, 2.8% active; further: series mostly up to about 57 µM; on the % scale 0 is the no-effect control and ±100 the full control effect; nearly all actives have a fitted effect of over 65% in size
Target sequence (P53350 whole entry, looked up, the tested form may be a part): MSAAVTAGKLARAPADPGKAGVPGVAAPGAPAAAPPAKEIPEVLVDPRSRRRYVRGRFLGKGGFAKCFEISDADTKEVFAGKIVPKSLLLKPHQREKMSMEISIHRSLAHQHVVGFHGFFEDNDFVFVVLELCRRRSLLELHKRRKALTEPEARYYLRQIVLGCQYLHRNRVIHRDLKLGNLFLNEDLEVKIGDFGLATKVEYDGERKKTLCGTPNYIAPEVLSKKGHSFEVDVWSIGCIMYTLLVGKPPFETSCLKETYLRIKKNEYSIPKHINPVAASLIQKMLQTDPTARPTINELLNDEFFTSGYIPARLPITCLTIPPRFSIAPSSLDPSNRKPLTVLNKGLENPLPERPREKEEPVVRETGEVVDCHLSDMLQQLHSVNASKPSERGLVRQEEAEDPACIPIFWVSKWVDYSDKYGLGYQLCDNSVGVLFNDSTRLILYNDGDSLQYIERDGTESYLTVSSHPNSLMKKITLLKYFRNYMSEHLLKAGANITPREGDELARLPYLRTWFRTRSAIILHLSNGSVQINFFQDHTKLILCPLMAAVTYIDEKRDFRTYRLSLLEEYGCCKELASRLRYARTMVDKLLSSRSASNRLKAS
Sfp inh – Sfp phosphopantetheinyl transferase inhibition. 310,000 tested, 3.5% active. Potency, µM, for the others: largest response in the series, negative = inhibition, usual class: inhibitors. Biochemical Sfp PPTase activity, qHTS. Q9F4F7. AID 1490;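 further: the enzyme is Sfp with the accession as filed and its product quenches rhodamine fluorescence; 0% = enzyme reaction without inhibitor and -100% = no enzyme wells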
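Sfp 15 nM + cpd, 15 min RT; start w/ rhodamine-CoA 5 uM, BHQ-2-YbbR 12.5 uM (final); 50 mM Hepes pH 7.6, 10 mM MgCl2, 0.01% NP-40, 0.01% BSA; read 525/598 nm at 0 and 30 min.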
* hit, by the source's call; ? = inconclusive; . = not tested or not shown; [ ] = remark or other dose. The call rests on the fitted dose curve; in most records, active means well fitted curve in the direction sought with a large enough effect; inconclusive means small, poorly fitted or top-dose-only effect, or another doubt; inactive means no such curve, though single readings can be large; an effect the other way counts as inactive or inconclusive. Potency means the concentration at half of the fitted maximal effect.

SMILES	BAZ2B block	G9a block	HP1b chromo inh	JMJD2A Tudor inh	PLK1 PBD inh	Sfp inh
CCOc1ccc(CN2CCN(S(=O)(=O)c3ccc(Cl)cc3)CC2)cc1	-1%	2.2µM*	-32%	?	.	.
Cc1cnnn1-c1ccc(C(=O)CCl)cc1	?	19%[0.501 µM]	39%	-31%[57.1 µM]	3.8µM*	?
CCCC(=O)NNc1c2ccccc2nc2ccccc12	-30%	9%[59 µM]	23%	-12%	6%	-1%
Cc1sc2nc3c4ccccc4c(NCc4ccco4)nn3c(=O)c2c1C	19%	-29%[59 µM]	30%	8%	-8%	18µM*
COc1ccc(Br)cc1C(=O)Nc1ccc(N2CCCC2)cc1	22µM*	.	?	?	-5%	-5%
Cc1ccc(F)c(C2C3C=CCC(c4ccccc4)C3C(=O)N2Cc2ccccc2)c1 (centres undefined)	.	.	5%	-12%	.	-6%
O=C(CSc1n[nH]c(-c2cccnc2)n1)OC1CCCCC1	-21%	-2%	-9%	22µM*	12µM*	7%
CCOC(=O)N1CCN(CC(O)COc2ccccc2C(C)C)CC1 (centres undefined)	-12%	11%[0.501 µM]	18%	-8%	-1%	-10%
CSc1ccccc1NC(=O)Nc1cccc(Cl)c1Cl	7%	0%[59 µM]	30%	-13%	-10%	3%
CC(=O)c1ccc(NC(=S)NCC(c2ccco2)N2CCCC2)cc1 (centres undefined)	-23%	50µM*	25%	-22%	-10%	9%
O=C(O)c1ccccc1C(=O)Nc1ccc(Oc2cccc3ccccc23)cc1	50µM*	40µM*	18%	-35%	-18%	2%
COC(=O)c1cccnc1NC(=S)NC1CCCCC1	9%	14µM*	38%	-25%	-12%	-7%
O=C(c1ccc2c(c1)N(Cc1cccc(Cl)c1)C(=O)c1ccccc1S2)N1CCOCC1	-20%	-30%[59 µM]	17%	-19%	.	.
CC[C@]12c3[nH]c4cc(-c5ccco5)ccc4c3CCN1C(=O)[C@@H](CC(=O)NCc1ccco1)C[C@@H]2C(=O)N1CCN(C(=O)C2CC2)CC1	.	.	-3%	?	?	.
Cc1cc(C)c2nc(-c3ccccn3)cc(C(=O)Nc3ccc(S(=O)(=O)Nc4cc(C)on4)cc3)c2c1	50µM*	-9%[0.501 µM]	-8%	50µM*	21µM*	?
COc1ccccc1S(=O)(=O)N(C)C[C@H]1OCc2cnnn2CCCC(=O)N([C@H](C)CO)C[C@H]1C	.	.	.	.	-6%	.
Cc1cc(F)ccc1S(=O)(=O)Nc1ccccc1C(=O)Nc1ncn[nH]1	95%	45%[59 µM]	119%	38%	-7%	1%
COc1cc(C(=O)NC(=S)N(CCc2ccccc2)CCc2ccccc2)cc(OC)c1OC	8.9µM*	9%[59 µM]	2%	-24%	-3%	9%
COc1ccc(-n2c(=O)c3c4c(sc3n3c(=S)[nH]nc23)CCC4)cc1	-14%	2.5µM*	15%	10µM*	-18%	?
COCOc1cccc(CN2CCC2(C)C(=O)Nc2ccc(C)c(O)c2)c1 (centres undefined)	.	.	.	.	-1%	.
COc1cc([N+](=O)[O-])ccc1N=Nc1c(N)[nH]n(-c2ccccc2)c1=O	?	50µM*	-26%	-23%[11.4 µM]	30µM*	12%
COc1ccc(/C(O)=C2/C(=O)C(=O)N(CCN(C)C)C2c2ccc(C)cc2)cc1Cl (centres undefined)	-6%	89µM*	34%	-9%	-4%	-2%
CCOc1ccccc1NC(=O)COC(=O)CCOc1cc(C)ccc1C	28%	18%[2.33 µM]	71%	3%	3%	.
CC(=O)NN1C(=O)/C(=C/c2ccc(Br)o2)SC1=S	-37%	50µM*	50µM*	13%[11.4 µM]	11µM*	56µM*
C[C@H](O)[C@@H]1CN2CCc3c([nH]c4ccc(-c5ccc6c(c5)OCO6)cc34)[C@@H]2C[C@@H]1N(C)C(=O)NC1CCCCC1	.	.	.	.	-20%	.
SMILES	BAZ2B block	G9a block	HP1b chromo inh	JMJD2A Tudor inh	PLK1 PBD inh	Sfp inh
COc1cccc(Nc2sc(C(=O)c3ccc(Cl)cc3)c(N)c2C(=O)NCCc2ccc(OC)c(OC)c2)c1	?	10µM*	-16%	?	.	.
CCCC(C)c1nnc(NC(=O)CCS(=O)(=O)Cc2ccccc2)s1 (centres undefined)	-4%	25µM*	-19%	-26%	13µM*	50µM*
CCOC(=O)C1CCCN(S(=O)(=O)CCNC(=O)c2ccc3c(c2)OCO3)C1 (centres undefined)	-2%	7%	8%	-15%	-8%	.
COc1cccc(-c2cc(NCc3ccccc3)ncn2)c1	.	-4%[0.501 µM]	.	.	.	5%
COc1ccc(/C=N/Nc2ncc(Br)cn2)c(OC)c1	19%	32%[12.7 µM]	24%	50µM*	?	?
CCOC(=O)c1c(C)[nH]c(-c2csc(N)n2)c1C	?	28µM*	?	?	?	35µM*
COc1ccc(NC(=O)CC(C(=O)O)C(C)c2ccccc2)cc1 (centres undefined)	-3%	16%[59 µM]	37%	-5%	-17%	15%
Cc1ccc(C)c(OCC(=O)Nc2ccc(N3CCOCC3)cc2)c1	?	32µM*	-16%	?	-27%	-7%
CC(=O)NS(=O)(=O)c1ccc(NC(=O)CSc2ccc(Cl)cc2)cc1	-15%	-30%	33%	-2%	?	10%
CN(Cc1ccc(Cl)c(Cl)c1)C(C(=O)NCc1ccccc1)c1ccco1 (centres undefined)	.	.	.	.	-5%	.
Cc1nc2ccccc2c(=O)n1/N=C/c1c(O)ccc2oc3c(c12)CCCC3	8%	4%[2.33 µM]	4%	?	-8%	22µM*
COc1ccc(C(=O)N2CCC3(CCCN(CC(C)C)C3)CC2)cc1	.	4%[12.7 µM]	.	.	.	9%
COC(=O)C1=C(C(=O)OC)[C@@H]2N(Cc3ccccc3)c3ccccc3[C@@]23C[C@@H](C(=O)OC)N(S(=O)(=O)c2c(C)noc2C)C3=N1	.	.	.	.	.	-4%
COc1cc2c(cc1OC)CN(CC(=O)Nc1ccc(Cl)c(S(=O)(=O)N(C)C)c1)CC2	-26%	45µM*	.	.	.	9%
COc1ccc2c(C)c(C(=O)O)oc2c1	2%	-18%	63%	-25%[57.1 µM]	-13%	5%
CCOC(=O)c1sc(S(C)(=O)=O)c2c1CCc1conc1-2	-21%	56µM*	30%	-2%	-10%	-17%
COc1ccc(NC(=O)c2c(-c3ccccc3)c(-c3ccccc3)nn(C)c2=O)c(OC)c1	-30%	-32%[59 µM]	14%	-31%	.	.
COc1ccc(-c2noc(CC(=O)Nc3cc(OC)ccc3OC)n2)cc1	?	-29%[59 µM]	18%	-12%	.	.
O=C(CN1CCCCCC1)N/N=C/c1cccs1	79µM*	2%	-28%	3.2µM*	-2%	-8%
O=S(=O)(NN1CCOCC1)c1ccc(Br)s1	-16%	.	38%	-8%	3µM*	-14%
